Experimental findings from PubChem BioAssay AID1259312 (Keith Lab, Institute of Cancer Science, University of …, 2017) are described below.

The campaign covered roughly 4,500 compounds. About 200 (4.4%) were called active. For the sample, actives were picked, then their nearest neighbours and some compounds at random. Unmarked numbers belong to inactive results.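 Rule for the calls: active = cell survival measured by absorbance rises more than 2.5-fold over infected cells without compound; inactive = the rest.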

The experiment in a line: survival after telomere uncapping, modulators, primary screen, cell-based (AID 1259312).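 Note: virus expresses mutant telomerase RNA that uncaps telomeres and kills cells; compound added 2 days after infection so exposure lasts 3 days.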 The following applies: HCT116 + Ad-hTR-mut, MTT, 5 d; at 10 µM, active compounds read high.
In the case of `O=C(Nc1ccc(I)cc1)C1CCCN1C(=O)c1cccs1` (centres undefined), the fold change is 1.51.
Next, `NC1CCCc2c1[nH]c1ccc(Br)cc21` (centres undefined): -11; `O=C1CCCC2=C1C(c1ccco1)C1=C(N2)c2ccccc2C1=O` (centres undefined): -5.38.
Next, `CCC(C)C(NC(C)=O)C(=O)O` (centres undefined): 1.28; `N#CC1=C(N)C(C#N)=c2s/c(=C/c3cccc(F)c3)c(=O)n2C1c1cccc(F)c1` (centres undefined): 3.89 (active); `COc1ccc(CC2=CN(C)CC3=C2OC(N)=C(C#N)C3c2ccc(OC)cc2)cc1` (centres undefined): 1.19.
`O=S(=O)(NCc1ccc2c(c1)OCO2)c1ccc2oc3ccccc3c2c1`: the fold change was 1.03.
`CNS(=O)(=O)c1ccc(N)cc1`: the fold change is 1.14.
Next, `O=[N+]([O-])c1ccc(S(=O)(=O)n2cnc3ccccc32)cc1`: 3.41 (active); `O=[N+]([O-])c1ccccc1Nc1ccccc1`: 1.12; `CC(=O)N1CCCc2cc(S(=O)(=O)NC(C)(C)C)ccc21`: -1.21.
Next, `O=C(C(=O)N1CCc2ccccc21)N1CCc2ccccc21`: -1.35; `COC(=O)/C(C#N)=C\c1ccc(C)o1`: -2.41.
As for `CC1(C)CC(NS(=O)(=O)c2ccccc2)CC(C)(C)N1`, the fold change is -1.13.
Next, `N#Cc1sc2nc(-c3cccs3)ccc2c1N`: 5 (active).
Then `Cc1cc(C)c2oc(-c3cc(N)ccc3Cl)nc2c1`, with 1.24; and `O=S(=O)(NCc1cccnc1)c1cc(Cl)ccc1Cl`, with 3.37 (active); and `C=CCNC(=O)c1nn(C)c(=O)c2ccccc12`, with -1.08.
Then `CC(C)(C)c1[nH]nc2c1C1(C(=O)Nc3ccccc31)C(C#N)=C(N)O2` (centres undefined), with 4.19 (active); and `N#CCN(CC#N)C(=O)c1ccco1`, with -1.86; and `C(=Nc1ccc2[nH]ncc2c1)c1ccc2c(c1)OCO2`, with -2.04.
As for `Cc1cccc(N2CCC(N=CN3CCOCC3)=N2)c1`, the fold change is 2.57 (active).
Then `Oc1ccc2ccccc2c1C=NCCCCCCN=Cc1c(O)ccc2ccccc12`, with “inactive”.
Next, `Cc1ccnc(SC2CC(=O)N(c3ccc4ccccc4c3)C2=O)n1` (centres undefined): -1.04.
Then `O=C(C[n+]1ccccc1)c1cccs1`, with 4.15 (active); and `O=C1c2ccccc2C(O)(O)C1(O)C1(O)C(=O)c2ccccc2C1(O)O` (centres undefined), with -1.12.
As to `O=C(ON1C(=O)CCC1=O)ON1C(=O)CCC1=O`, the fold change was -1.28.
As to `COc1ccc(S(=O)(=O)N2CCCc3ccccc32)cc1`, the fold change was -1.9.
Then `COc1ccc(S(=O)(=O)N2CCN(C)CC2)cc1`, with -1.28; and `Cc1cccn2c(=O)c(C=O)c(Nc3cccc(Cl)c3)nc12`, with -1.44; and `O=S(=O)(Nc1nc2ccccc2nc1N1CCOCC1)c1ccccc1`, with -1.42.
Turning to `Cn1cccc1/C=C(/C#N)C(N)=O`, the fold change is 1.32.
Next, `CN1CCN(Cc2cc([N+](=O)[O-])c(O)c3ncccc23)CC1`: 2.98 (active).
Turning to `CC1CCCN(S(=O)(=O)c2ccc(Cl)cc2)C1` (centres undefined), the fold change is 5.69 (active).
Then `N#CC1=C(N)OC2=C(C(=O)CCC2)C12C(=O)Nc1cc(Br)ccc12` (centres undefined), with 1.66; and `CC1CCCN(S(=O)(=O)c2cc(Cl)ccc2Cl)C1` (centres undefined), with 3.18 (active); and `O=C(O)c1[nH]ncc1[N+](=O)[O-]`, with 1.94.
Next, `O=C1NC(=O)/C(=C/c2cc(Br)ccc2OCc2ccc(F)cc2)N1`: -1.15.
Then `COC(=O)c1nonc1N`, with -1.05; and `Nc1nc(SCC(=O)Nc2ccc(Br)cc2)sc1C(=O)Nc1nccs1`, with -1.48.
Consider `O=C(Nc1ccc2c(c1)OCCO2)C1CC(=O)N(C2CCCCC2)C1` (centres undefined), for which the fold change is -1.27.
Next, `CCn1c(-c2ccccc2)nn(CN2CCOCC2)c1=S`: 1.15.
Next, `CCOC(=O)c1c(N)sc(C(=O)N2CCCCC2)c1C`: -1.62; `N#Cc1c(N)nc2c(c1-c1ccc(Cl)cc1Cl)CCCCC2`: 4.06 (active); `COc1ccc(C=Nc2nonc2N)cc1`: -2.59.
Next, `NC(=O)c1c(NC(=O)CCC(=O)O)sc2c1CCCC2`: -1.38; `O=C1c2ccc([N+](=O)[O-])cc2C(=O)N1CNc1ccc2c(c1)oc1ccccc12`: 2.96 (active); `O=C(Nc1nc2c(s1)CCCC2)C1CC(=O)N(c2ccc(F)cc2)C1` (centres undefined): -2.42.
Consider `N#CC1=C(N)C(C#N)=c2s/c(=C/c3c(F)cccc3Cl)c(=O)n2C1c1c(F)cccc1Cl` (centres undefined), for which the fold change is 2.98 (active).
For `CN1CCC2(CC1)C(C#N)=C(N)Oc1n[nH]c(-c3ccccc3)c12`, the fold change is 3.65 (active).
Turning to `CN(C)c1ccc(N2CC(=O)SC2=NC#N)cc1`, the fold change was -2.16.
For `O=C1CC(c2ccccc2)CC2=C1C(c1ccc(OC(F)(F)F)cc1)Nc1ccccc1N2` (centres undefined), the fold change is -1.06.
`COc1ccc(NS(=O)(=O)c2ccc(N=Cc3cc(Br)cc(Br)c3O)cc2)nn1`: the fold change entry is “inactive”.
Then `O=c1c2ccc(Cl)c3c(Cl)ccc(c32)c2nc3ccccc3n12`, with -2.06.
`O=c1oc(-c2cccc(F)c2)nc2ccc(Br)cc12`: the fold change was -1.47.
Next, `COc1cc(NC(=O)CCC(=O)O)nc(OC)n1`: -1.34; `CC1NC(=O)N(C(C)(C)C)C(=O)C1Cl` (centres undefined): 3.94 (active).
Take `CC(Sc1ccccc1)C(=O)N[C@@H]1C[C@H]2CC[C@@H]1C2` (some centres undefined): the fold change was -1.09.
Then `N#Cc1c(C(F)(F)F)cc(-c2ccccc2)[nH]c1=S`, with -1.58.
Next, `CC1=C(C(=O)OCC2CCCO2)C(c2ccc(C)o2)C2=C(CC(C)(C)CC2=O)N1` (centres undefined): 2.87 (active); `COCCNC(=O)C(=O)NCCC1=CCCCC1`: 1.05.
Regarding `COc1ccc2nc(N=C(N)N)nc(C)c2c1`, the fold change is 1.75.
Then `S=c1[nH]nc(-c2ccccc2)n1C1CCCCC1`, with 1.07; and `O=[N+]([O-])c1ccc(-n2nnc3ccccc32)c([N+](=O)[O-])c1`, with -1.31.
Then `O=C1NC(=S)S/C1=C/c1ccc(O)cc1`, with 3.65 (active); and `Nc1ncnc2c1ncn2[C@H]1C[C@H](O)[C@@H](COP(=O)(O)O)O1`, with -1.8.
Next, `N#CC1=C(N)Oc2ccc(N)cc2C1c1cccnc1` (centres undefined): 2.15.
`Cn1c(=O)n(C)c2cc(CN3C(=O)c4ccccc4C3=O)ccc21`: the fold change is 1.01.
For `CN=C1/C(=N/O)C=CC2CCCCC12` (centres undefined), the fold change entry was “inactive”.
Regarding `N#CC1=C(N)n2c(s/c(=C\c3ccc(Br)cc3)c2=O)=C(C#N)C1c1ccc(Br)cc1` (centres undefined), the fold change is -1.13.
Then `Cn1c(Cc2ccccc2)n[nH]c1=S`, with -1.19.
For the compound `CCCc1cc(=O)oc2cc(O)cc(O)c12`, the fold change was 1.04.
Next, `O=c1cc(-c2ccc(O)c(O)c2)oc2cc(OC3OC(CO)C(O)C(O)C3O)cc(O)c12` (centres undefined): -1.76; `O=[N+]([O-])c1cccc(S(=O)(=O)N2CCCC2)c1`: 3.3 (active); `COc1ccnc2cc(Cl)ccc12`: 1.06.
Next, `Nc1nc(=S)n(-c2ccccc2)[nH]1`: -2.51; `Cc1cc(C)nc(Nc2ccc(N3CCOCC3)cc2)n1`: -1.54.
As for `Cc1[nH][nH]c(=O)c1C1(C(C#N)C#N)C2CC3CC(C2)CC1C3` (centres undefined), the fold change is 2.9 (active).
Then `O=[N+]([O-])c1ccc(N2CCN(S(=O)(=O)c3ccc4ccccc4c3)CC2)cc1`, with -1.1.
Then `O=C(O)C1CC(=O)N(CC2CCCO2)C1` (centres undefined), with -1.58; and `CN(Cc1cc(Br)cc(Br)c1N)C1CCCCC1`, with -1.39.
Regarding `O=C(O)CCC(=O)Nc1nccs1`, the fold change is -1.01.
Then `Nc1nnc(SCc2ccc(Cl)cc2Cl)s1`, with 1.92.
On to `O=C1c2ccccc2NC2(C(=O)Nc3ccccc32)N1CCOc1ccccc1` (centres undefined), for which the fold change was 1.15.
Next, `CCCCn1c(COc2ccc(Cl)cc2)n[nH]c1=S`: -1.76; `S=c1n(CN2CCCCC2)nc(-c2ccccc2)n1-c1ccccc1`: 3.46 (active).
Next, `N#C/C(=C/c1ccncc1)C(N)=S`: -1.8.
Next, `COC(=O)/C(C#N)=C\c1cccn1C`: 4.23 (active); `CC1CC2=C(C(=O)O1)C(c1cccs1)C(C#N)=C(N)O2` (centres undefined): 2.62 (active).
With `O=C(O)c1cc2cc3c4c(c2oc1=O)CCCN4CCC3`, the fold change is 1.07.
Next, `S=C(Nc1ccccc1)N1CCCCC1`: -1.66; `O=C(O)CNC(=O)c1cccs1`: 1.14; `CCCCc1sc(-c2c(C#N)c(N)nc3c2CCCC3)cc1[N+](=O)[O-]`: -2.22.
Then `C=CCn1c(-c2ccc(OC)cc2)n[nH]c1=S`, with -2.14; and `Cc1cc(/C=c2\sc3nc4ccccc4n3c2=O)c(C)n1C1CCCC1`, with -1.02.
Then `CCOC(=O)c1sc(N)nc1C`, with 1.75.
In the case of `CCOc1ccc2c(c1)-c1c(ssc1=Nc1ccc(Cl)cc1C)C(C)(C)N2`, the fold change was -1.6.
Regarding `COC(=O)Cn1cnc([N+](=O)[O-])n1`, the fold change was -1.14.
Then `O=S(=O)(c1ccc2c(c1)OCCO2)N1CCCCC1`, with -1.44; and `O=C(O)c1ccn[nH]1`, with 3.42 (active); and `COc1ccc2c(c1)-c1c(ssc1=S)C(C)(C)N2C(=O)CSc1ncn[nH]1`, with -3.53.
Then `O=c1[nH]c(/C=C/c2ccc(Br)cc2)nc(O)c1[N+](=O)[O-]`, with 2.47; and `COC1OC2COC(c3ccccc3)OC2C(O)C1OS(=O)(=O)c1ccc(C)cc1` (centres undefined), with 2.36.
Regarding `O=S(=O)(NC1CCCCCC1)c1ccc(Cl)cc1`, the fold change was 1.1.
Then `c1ccc(CCn2c(CSc3nc4ccccc4o3)nc3ccccc32)cc1`, with -1.06.
Then `COc1cccc(OC)c1-c1noc(CSc2nc3ccccc3o2)n1`, with -1.15; and `O=C(O)C1CCCN1S(=O)(=O)c1cc(Cl)ccc1Cl` (centres undefined), with -1.09; and `Cc1nc(N=C(N)N)nc2ccccc12`, with 3.38 (active).
Next, `Cc1cc(C)nc(SCCC(=O)O)n1`: -2.76.
